Assay outcomes deposited in PubChem by Sanford-Burnham Center for Chemical Genomics.
Sampled rows, rich in hits. Any-hit rate of the full collection: about 28%.
CYP2C19 inhib: blocks human cytochrome P450 2C19; CYP2C19 Supersomes, luciferin-H EGE luminescence, 30 min; inhibition, % at 5 µM; hit rate 21% among 96,000;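 active means CYP2C19 inhibition above a set limit at 5 µM in the primary screen, cut at about 50% in these data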
Target sequence (P33261 whole entry, looked up): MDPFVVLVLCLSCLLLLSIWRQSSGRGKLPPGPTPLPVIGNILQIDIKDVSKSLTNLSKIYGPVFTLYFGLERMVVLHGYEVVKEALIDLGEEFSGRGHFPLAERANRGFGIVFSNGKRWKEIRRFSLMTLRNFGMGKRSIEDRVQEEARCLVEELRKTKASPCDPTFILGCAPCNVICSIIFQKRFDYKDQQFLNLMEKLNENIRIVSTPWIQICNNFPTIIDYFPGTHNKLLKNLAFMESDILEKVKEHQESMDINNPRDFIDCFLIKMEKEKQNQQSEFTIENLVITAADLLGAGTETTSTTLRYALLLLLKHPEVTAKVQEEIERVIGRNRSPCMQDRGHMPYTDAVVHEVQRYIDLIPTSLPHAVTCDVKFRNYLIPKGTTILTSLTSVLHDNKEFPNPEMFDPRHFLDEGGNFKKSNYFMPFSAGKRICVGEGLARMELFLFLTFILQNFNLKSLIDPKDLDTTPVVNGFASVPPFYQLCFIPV
CYP2C9 activ: activators of human CYP2C9 | recombinant CYP2C9, luciferin-H conversion, luminescence; active compounds read high; factor 1 = untreated enzyme, 0 = blocked | activation factor at 5 µM | hit rate 1.4% among 96,000 | AID 1024;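 active means activation factor of 2 or more for CYP2C9 at a 5 µM dose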
CYP2C9 inh: blocks human cytochrome P450 2C9. P11712. hit rate 20% among 96,000. inhibition, % at 5 µM. CYP2C9 Supersomes, luciferin-H conversion, luminescence. AID 777;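 active means blocking of liver enzyme CYP2C9 beyond about 50% at 5 µM, limit read from the data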
Mac1 fbg enh: CD11b/CD18-fibrinogen binding enhancement; hit rate 0.07% among 93,000; activation, % at 10 µM; K562 CD11b/CD18 adhesion to fibrinogen, ATPlite luminescence; P05107+P11215;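 active means 10 µM primary screen giving 50% or more activity, confirmed by 40% or more on retest at that dose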
Mac1 fbg inh: CD11b/CD18-fibrinogen binding inhibition. P05107+P11215. K562 CD11b/CD18 adhesion to fibrinogen, ATPlite luminescence; Mn2+ added to activate the integrin. inhibition, % at 10 µM. hit rate 0.54% among 93,000. AID 1497;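 active means primary inhibition of 50% or more at 10 µM, then 40% or more on retest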
CYP2C19 act: cytochrome P450 2C19 (human) activation; P33261; AID 1025; 96,000 tested, under 10 active; recombinant CYP2C19, luciferin-H EGE luminescence; active compounds read high; 0 = fully inhibited enzyme, 1 = untreated enzyme; activation factor at 5 µM;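 active means activation factor of at least 2 at 5 µM in the primary screen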
Large screens that a line does not name were inactive.

Cc1nn(C)c(C(=O)Nc2ccn(Cc3c(F)c(F)cc(F)c3F)n2)c1[N+](=O)[O-]	none
O=C1NCC(c2ccccc2)C1C(=O)N/N=C\c1ccc(-c2ccc(Cl)c(Cl)c2)o1 (configuration not stated)	CYP2C9 inh 67.3
COc1ccc(CCNC(=O)CSc2nnc(-c3cccc(C)c3)o2)cc1OC	CYP2C19 inhib 56.0
CC1CC1C(=O)OCC(=O)NCc1ccccc1Cl (configuration not stated)	CYP2C19 inhib 88
CC(C)NC(=O)c1onc(CSc2cccc(Cl)c2)c1C(=O)O	CYP2C9 inh 64.4 (no result: Mac1 fbg enh, Mac1 fbg inh)
O=C(Nc1ccc(Cl)cc1)N1CCN(c2ccc3nnc(-c4ccc(F)cc4)n3n2)CC1	CYP2C9 inh 56.3
CS(=O)(=O)c1sc2nc(-c3cccs3)cc(-c3ccccc3)c2c1N	none
COCCN(C(=S)Nc1ccccc1OC)C(C)c1cccs1 (configuration not stated)	none (no result: CYP2C19 inhib, CYP2C9 activ, CYP2C9 inh, CYP2C19 act)
CCOC(=O)CSc1nnc(-c2ccoc2C)n1-c1ccc(OCC)cc1	CYP2C19 inhib 91.6, CYP2C9 inh 82.2
CCc1nnc(NC(=O)C2Cc3ccccc3CN2S(=O)(=O)c2c(C)c(C)cc(C)c2C)s1 (configuration not stated)	CYP2C9 inh 61.4
CCc1ccc(NC(=O)CN2CCc3ccccc3C2)cc1	CYP2C19 inhib 92.3, CYP2C9 inh 89.8
CCN(CC)C(=O)CN1C(=O)C2(OCC(C)(c3ccccc3)CO2)c2ccccc21 (configuration not stated)	CYP2C19 inhib 86, CYP2C9 inh 77
O=C(c1ccccc1)N1CCc2ccccc21	none
NS(=O)(=O)c1cccnc1Nc1c(Cl)cccc1Cl	CYP2C19 inhib 60
COc1ccc(NC(=O)c2ccccc2NC(=O)C2CCCO2)cc1 (configuration not stated)	CYP2C19 inhib 50, CYP2C9 inh 80
Oc1ccccc1CNCCCNCc1ccccc1O	none
O=C(NCCO)C1(c2ccc(Cl)cc2)CCCC1	none
N#CCC(CNc1ncc(C(F)(F)F)cc1Cl)OC(=O)c1cccc(C(F)(F)F)c1 (configuration not stated)	CYP2C19 inhib 63
Cc1ccc(S(=O)(=O)N2CCCC(C(=O)N(Cc3cccs3)C3CC3)C2)cc1 (configuration not stated)	CYP2C19 inhib 99
CCOC(=O)CC1=C(C(=O)OCC)C(c2cc(OC)c(OC)cc2OC)C(C#N)=C(N)O1 (configuration not stated)	none
COC(=O)CCN(C(=O)C1C2CC3CC(C2)CC1C3)c1ccccn1 (configuration not stated)	none
COc1ccc(S(=O)(=O)N(CCc2ccccc2)CC(=O)O)cc1OC	none
Cn1ncc2c(NNC(=O)c3ccccc3Cl)ncnc21	none (no result: CYP2C19 inhib, CYP2C9 activ, CYP2C9 inh, CYP2C19 act)
O=C(CC1Oc2ccccc2NC1=O)NC1CCCC1 (configuration not stated)	CYP2C9 activ 2.4
COc1ccc(C2CC(c3ccccc3)Nc3nc(N)nn32)cc1 (configuration not stated)	none
O=C(OCc1csc(Nc2ccccc2)n1)c1ccc(Cl)cc1	none (no result: CYP2C19 inhib, CYP2C9 activ, CYP2C9 inh, CYP2C19 act)
Cc1ccc(NC(=S)c2nc3ccccc3[nH]2)cc1	CYP2C19 inhib 89 (no result: Mac1 fbg enh, Mac1 fbg inh)
COc1ccc(CNC(=O)c2c(N)n(CCCN3CCOCC3)c3nc4ccccc4nc23)cc1	CYP2C19 inhib 75
COc1ccc(N(CC(=O)NN=C2CCCCCCC2)S(=O)(=O)c2ccccc2)cc1	none
CC(NC(=O)CCCCCCN1C(=O)c2ccccc2C1=O)c1ccc2c(c1)CCCC2 (configuration not stated)	none (no result: CYP2C19 inhib, CYP2C9 activ, CYP2C9 inh, CYP2C19 act)
COc1cccc(NC(=O)C2CCCN(S(=O)(=O)c3cccc4cccnc34)C2)c1 (configuration not stated)	none
COc1ccc(Cl)cc1N1C(=O)C2CCCN2C1c1ccc(F)c(F)c1 (configuration not stated)	none
c1ccc(COCCN2CCN(CCOCc3ccccc3)CC2)cc1	CYP2C19 inhib 57
O=c1cc(-c2ccccc2)[nH]c2nc3ccccc3n12	CYP2C19 inhib 61, CYP2C9 inh 76
CCOc1ccc(C(CC(=O)O)NC(=O)c2ccco2)cc1OC (configuration not stated)	none
c1ccc(-c2nnc3sc(-c4cc5ccccc5o4)nn23)cc1	none
COc1cc2c(cc1OC)CN(Cc1cccs1)CC2	CYP2C19 inhib 65.7 (no result: Mac1 fbg enh, Mac1 fbg inh)
Cc1ccc2cc(C#N)c(NCCCNC(=O)C3CCCO3)nc2c1 (configuration not stated)	none
